Results reported in the emibetuzumab library of Makowski et al. (2022).
Some of the results follow. How many sequences the whole screen found active is unknown.

B1: VH:VL chains; a variant is named by its letters at X, in order (parent)
chain 1: QVQLVQSGAEVKKPGASVKVSCKASGYTFTDYXMHWVRQAPGQGLEWMGXVNPNXXXTTYNQKFEGRVTMTTDTSTSTAYMELRSLRSDDTAVYYCARXNXLDXWGQGTTVTVSS
chain 2: DIQMTQSPSSLSASVGDRVTITCSVSSSVSSIYLHWYQQKPGKAPKLLIYSTSNLASGVPSRFSGSGSGTDFTLTISSLQPEDFATYYCQVYSGYPLTFGGGTKVEIK

Variants of: B1
Assay: yeast display scFab, FACS + sequencing
Details: with MET
Procedure, shortened: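 A heavy-chain CDR mutant scFab library on yeast was enriched magnetically with HGFR-Fc-coated Protein A beads for two rounds and then by FACS after labelling with 1 nM HGFR-Fc and anti-Myc in PBSB with 1% milk for 3 h at room temperature, gating the top 50% antigen-positive cells. Antigen binding was judged positive if a sequence turned up in both antigen-positive deep-sequencing samples and negative if it turned up only in the input.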
VGAEDDVA was tested, and the antigen binding call was “no binding”. In the case of SGETGDSV, the antigen binding call is reported as “no binding”. For FRGRSSAA, the antigen binding call was “binds”. For FRGRGSAA, the antigen binding call was “binds”. With VTGRGDVA the antigen binding call was “no binding”. DKEGGSGV was tested, and the antigen binding call was “no binding”. YREGGSGV was tested, and the antigen binding call was “binds”. DREEGAGV was tested, and the antigen binding call was “no binding”. For YREGGAGV, the antigen binding call was “binds”. With VEKEGDWY the antigen binding call was “no binding”. With SAREGDLA the antigen binding call was “no binding”. VTAGDSAD was tested, and the antigen binding call was “no binding”. With VEEEGSAD the antigen binding call was “no binding”. In the case of VRAGGSAD, the antigen binding call is reported as “binds”. With VAGTGSAD the antigen binding call was “no binding”. VRAKGSAD was tested, and the antigen binding call was “binds”. VARETDVA was tested, and the antigen binding call was “no binding”. With VKTGGSWA the antigen binding call was “no binding”. For VKGRGDAA, the antigen binding call was “no binding”. For VKGRGAWA, the antigen binding call was “binds”. For DEGRGSWA, the antigen binding call was “no binding”. VKGRGFAA was tested, and the antigen binding call was “no binding”. VKGRGSWA was tested, and the antigen binding call was “binds”. VTRGADGV was tested, and the antigen binding call was “no binding”. VAGGDFGV was tested, and the antigen binding call was “no binding”. FRGKGASD was tested, and the antigen binding call was “binds”. With SKKTGSVD the antigen binding call was “no binding”. For SAGTGSWD, the antigen binding call was “no binding”. In the case of FRGKGSWD, the antigen binding call is reported as “binds”. With SKKRGSWD the antigen binding call was “binds”. For SKGKGSWD, the antigen binding call was “binds”. VEAGDDWV was tested, and the antigen binding call was “no binding”. With SGRGNDGV the antigen binding call was “no binding”. For DTGGDDWF, the antigen binding call was “no binding”. With DAGGGDAV the antigen binding call was “no binding”. In the case of FRGKGAWD, the antigen binding call is reported as “binds”. For FAGTGSWD, the antigen binding call was “no binding”. FRGTSFGD chain 1 T58I was tested, and the antigen binding call was “no binding”. In the case of YAGTGFVD, the antigen binding call is reported as “no binding”. With FKGKGSWD the antigen binding call was “binds”. For FRGTGFVD, the antigen binding call was “binds”. In the case of YKGKGSWD, the antigen binding call is reported as “binds”. For AAGGNAWS chain 1 G66S, the antigen binding call was “no binding”. In the case of FRGKGAVD, the antigen binding call is reported as “binds”. For DGGKGAVD, the antigen binding call was “no binding”. With DKGGSDVA the antigen binding call was “no binding”. With YKGRSAAA the antigen binding call was “binds”. In the case of DKGGSAVV, the antigen binding call is reported as “no binding”. With YKGGSSAA the antigen binding call was “binds”. In the case of DKGEGAAA, the antigen binding call is reported as “no binding”. For YKGGSAAA, the antigen binding call was “binds”. With FKGGSSAA the antigen binding call was “no binding”. In the case of DEGGTDVF, the antigen binding call is reported as “no binding”. DGGKNDWV was tested, and the antigen binding call was “no binding”. For DAGGASSS, the antigen binding call was “no binding”. YTERNFGV was tested, and the antigen binding call was “no binding”. FRGRGSGF was tested, and the antigen binding call was “binds”. For FRAGGSLF, the antigen binding call was “binds”. In the case of FRGRDFLF, the antigen binding call is reported as “no binding”. For FRGGGSGF, the antigen binding call was “binds”. In the case of FRARSSGF, the antigen binding call is reported as “binds”. For DRAGDSGF, the antigen binding call was “no binding”. With FRGADSGF chain 1 R98K the antigen binding call was “no binding”. With FTARSAGF the antigen binding call was “no binding”. In the case of DGGKNSVD, the antigen binding call is reported as “no binding”. With VEGGGFSV the antigen binding call was “no binding”. VEAGDDAV was tested, and the antigen binding call was “no binding”. With ATAGSDGV the antigen binding call was “no binding”. DAARGDGA was tested, and the antigen binding call was “no binding”. With VKGRSDVY the antigen binding call was “no binding”. With FRGRGALF the antigen binding call was “binds”. With FRKRGSVF the antigen binding call was “binds”. In the case of FRGRGSLF, the antigen binding call is reported as “binds”. FRGRGSVF was tested, and the antigen binding call was “binds”. In the case of ARAAGDVF, the antigen binding call is reported as “no binding”. In the case of YRGGSSGY, the antigen binding call is reported as “binds”. For YRGAGSGS, the antigen binding call was “binds”. With YRGAGSGY the antigen binding call was “binds”. YRGAGSGD was tested, and the antigen binding call was “binds”. For AERRDDGA, the antigen binding call was “no binding”. In the case of VAGGGAGV, the antigen binding call is reported as “no binding”. In the case of YAGGDDSA, the antigen binding call is reported as “no binding”. With VTTKSFGV the antigen binding call was “no binding”. In the case of YRGAGAVS, the antigen binding call is reported as “binds”. With YAGAGAVY the antigen binding call was “no binding”. In the case of YRGAGAVY, the antigen binding call is reported as “binds”. For ARGAGYGS, the antigen binding call was “no binding”. For YRGAGYGS, the antigen binding call was “no binding”. In the case of YRGAGAWS, the antigen binding call is reported as “binds”. For YRGAGAGS, the antigen binding call was “binds”. DEETNSGA was tested, and the antigen binding call was “no binding”. In the case of AREGDDVA, the antigen binding call is reported as “no binding”. YTGTSAVS was tested, and the antigen binding call was “no binding”. With YRGRAAVS the antigen binding call was “binds”. With YRGGGSGS the antigen binding call was “binds”. For YARRAAVS, the antigen binding call was “no binding”. In the case of YRGRGFAY, the antigen binding call is reported as “binds”. In the case of YRGRGYAY, the antigen binding call is reported as “binds”. YAAGGFAY was tested, and the antigen binding call was “no binding”. With YKGAAFAD the antigen binding call was “no binding”. For YRGGGFAD, the antigen binding call was “binds”. YRGRGFAD was tested, and the antigen binding call was “binds”. In the case of VATGDDVA, the antigen binding call is reported as “no binding”. SATKTVVV was tested, and the antigen binding call was “no binding”. In the case of VTGEDSGV, the antigen binding call is reported as “no binding”. With SKGASFAY the antigen binding call was “no binding”. In the case of YKGRGFAY, the antigen binding call is reported as “binds”. In the case of DTGTGDSA, the antigen binding call is reported as “no binding”. For DAGGGDVV, the antigen binding call was “no binding”. VEGGNDGA was tested, and the antigen binding call was “no binding”. In the case of YAGGGDWA, the antigen binding call is reported as “no binding”. YRKRGSVV was tested, and the antigen binding call was “binds”. In the case of YRKRGDVV, the antigen binding call is reported as “binds”. With DREEGDVV the antigen binding call was “no binding”. With YRKRGSLV the antigen binding call was “binds”. In the case of YRKGSSGV, the antigen binding call is reported as “binds”. DAGGDDGA was tested, and the antigen binding call was “no binding”. For AARADAVY, the antigen binding call was “no binding”. DARETFLD was tested, and the antigen binding call was “no binding”. For SGREGDWD, the antigen binding call was “no binding”. YRKRGSGV was tested, and the antigen binding call was “binds”. VRKGGSGV was tested, and the antigen binding call was “binds”. With YRKRGSLY the antigen binding call was “binds”. VEKGGSGV was tested, and the antigen binding call was “no binding”. YRKRGVGV was tested, and the antigen binding call was “no binding”. With YRKGGSGV the antigen binding call was “binds”. DGGGASSA was tested, and the antigen binding call was “no binding”. For YTAGSDGA, the antigen binding call was “no binding”. For SEARSDAD, the antigen binding call was “no binding”. In the case of VEGGGDVY, the antigen binding call is reported as “no binding”. With VAEKGDGV the antigen binding call was “no binding”. For VTAGDDGV, the antigen binding call was “no binding”. In the case of YKRGDAVF, the antigen binding call is reported as “binds”. With VKRGDDVV the antigen binding call was “no binding”. In the case of YKRGSSGF, the antigen binding call is reported as “binds”. YGTAAFGF was tested, and the antigen binding call was “no binding”. With VGGGAAGF the antigen binding call was “no binding”. For YKRGSAGF, the antigen binding call was “binds”. YARADDVF was tested, and the antigen binding call was “no binding”. For YKKGAAGF, the antigen binding call was “binds”. With FGKGGFGY the antigen binding call was “no binding”. YARADSGD was tested, and the antigen binding call was “no binding”. With YATEDSGF the antigen binding call was “binds”. With YAARASGF the antigen binding call was “no binding”. For YKRGDSGF, the antigen binding call was “binds”. AGTKADVV chain 1 G108S was tested, and the antigen binding call was “no binding”. YKGKGSLY was tested, and the antigen binding call was “binds”. For VGTKGSSA, the antigen binding call was “no binding”. YKGKGSSY was tested, and the antigen binding call was “binds”. For VKGKGDVY, the antigen binding call was “no binding”. For YKTKGSSY, the antigen binding call was “binds”. For DATGGSSY, the antigen binding call was “no binding”. With YRGKSSAD the antigen binding call was “binds”. For YAGKTSAD, the antigen binding call was “no binding”. For FRAKGSAD, the antigen binding call was “binds”. With FKGRGSAA the antigen binding call was “binds”. In the case of FRGKGSAD, the antigen binding call is reported as “binds”. For FKGKGSAD, the antigen binding call was “binds”. For DAAGASVD, the antigen binding call was “no binding”. YTKGTSVA chain 1 E65K was tested, and the antigen binding call was “no binding”. With DKEGGFGV the antigen binding call was “no binding”. For DEGGTDGS, the antigen binding call was “no binding”. In the case of SRATAYSD, the antigen binding call is reported as “no binding”. In the case of YRGKGSAD, the antigen binding call is reported as “binds”. VEGAADVD was tested, and the antigen binding call was “no binding”. In the case of VTGGGASF, the antigen binding call is reported as “no binding”. DTKGDSVS was tested, and the antigen binding call was “no binding”. YRKGSSVS was tested, and the antigen binding call was “binds”. With YRTRSSVS the antigen binding call was “binds”. In the case of YRKGGSVS, the antigen binding call is reported as “binds”. For YRKRGSVF, the antigen binding call was “binds”. With VEGTSSLD the antigen binding call was “no binding”. YRGEGAVS was tested, and the antigen binding call was “binds”. With FRGEGSVS the antigen binding call was “binds”. With FRGEGAVS the antigen binding call was “binds”. FAATDSVS was tested, and the antigen binding call was “no binding”. In the case of FKGEGFGS, the antigen binding call is reported as “no binding”. With VRKRGALD the antigen binding call was “binds”. For VRRRGALD, the antigen binding call was “binds”. With VKEKGALD the antigen binding call was “no binding”. For VTERSALD, the antigen binding call was “no binding”. In the case of VRRGGALD, the antigen binding call is reported as “binds”. With VEEEGALD the antigen binding call was “no binding”. With VGGTSALD the antigen binding call was “no binding”. With ATGEADAS the antigen binding call was “no binding”. For DAEATSWV, the antigen binding call was “no binding”. For DTGTGAGD, the antigen binding call was “no binding”. With AEEKGSGD the antigen binding call was “no binding”. YKGKGAWA was tested, and the antigen binding call was “binds”. VKGKGASA was tested, and the antigen binding call was “no binding”. With YATKGAWA the antigen binding call was “no binding”. In the case of VRGKGASA, the antigen binding call is reported as “binds”. For YRGKGAWA, the antigen binding call was “binds”. With VRTEDDVA the antigen binding call was “no binding”. For VRTEDSWA, the antigen binding call was “no binding”. In the case of VRTEDAWA, the antigen binding call is reported as “binds”. For VARADSGV, the antigen binding call was “no binding”. In the case of VEAGDAAV, the antigen binding call is reported as “no binding”. For VRGKGAWA, the antigen binding call was “binds”. YRGKSSWA was tested, and the antigen binding call was “binds”. With YKGKGSWA the antigen binding call was “binds”. In the case of VEGGGAWA, the antigen binding call is reported as “no binding”. With VRGGDDWA the antigen binding call was “no binding”. YRGKGSWA was tested, and the antigen binding call was “binds”. YEGTGSWA was tested, and the antigen binding call was “no binding”. With DAARGDAA the antigen binding call was “no binding”. In the case of YRGAGAGV, the antigen binding call is reported as “binds”. In the case of YRGTGAGV, the antigen binding call is reported as “binds”. With DTGTGAGV the antigen binding call was “no binding”. For YRGAGSGV, the antigen binding call was “binds”. In the case of YRGAGAWV, the antigen binding call is reported as “binds”. For VTGTGAGV, the antigen binding call was “no binding”. In the case of YETGNVWF, the antigen binding call is reported as “no binding”.
